From PubChem BioAssay (Tox21)
Records with an inconclusive call do not appear. Active and inactive are the calls of the source. Unless noted, the call rests on the fitted dose curve; in most records, active means well fitted curve in the direction sought with a large enough effect in the repeat runs; inconclusive means weak or mixed curves; inactive means no such curve, though single readings can be large; an effect the other way counts as inactive or inconclusive.

Legend:
[1] = qHTS assay to identify small molecule agonists of the vitamin D receptor (VDR) signaling pathway - cell viability counter screen (AID 743224); further: nearly all actives have a fitted effect of over 50% in size
In short: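 Cells: VDR-bla, 2,000/well, settled 4 h. Treatment: compounds in DMSO, 16 h, 37C/5% CO2. Readout: CellTiter-Glo luminescence after 30 min RT.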

[2] = qHTS assay to identify small molecule antagonists of the vitamin D receptor (VDR) signaling pathway - cell viability counter screen (AID 743225); further: nearly all actives have a fitted effect of over 50% in size
In short: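 Cytotoxicity toward the VDR-bla HEK 293T line was scored by ATP-based CellTiter-Glo luminescence, read in the wells already used for the beta-lactamase readout after 16 h compound treatment under 3 nM 1-alpha,25-dihydroxyvitamin D3 stimulation.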

[3] = qHTS assay to identify small molecule agonists of the NFkB signaling pathway (AID 1159509; active means well fitted curve in the direction sought with a large enough effect in the signal ratio in the repeat runs, not every such curve was filed as active; the % refers to the signal ratio)
In short: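 Readout: FRET fluorescence, 405 nm excitation, 460/530 nm emission; beta-lactamase expression disrupts FRET. Cells: ME-180 stably carrying NF-kB-driven bla reporter. Compound exposure 5 hr, 37 C, 5% CO2.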

[4] = qHTS assay to identify small molecule agonists of the NFkB signaling pathway - cell viability counter screen (AID 1159515; calls by dose curve; further: nearly all actives have a fitted effect of over 55% in size)
In short: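 Cells are seeded (2,000 NFkB-bla ME-180 per well), rested overnight, and dosed with DMSO-dissolved compounds for 5 hr at 37 C. Viability is then read by CellTiter-Glo luminescence after 30 min at room temperature.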

[5] = qHTS assay to identify small molecule agonists of the endoplasmic reticulum stress response signaling pathway (AID 1159516; active means well fitted activation curve with a large enough effect in the signal ratio in the repeat runs, not every such curve was filed as active; the % refers to the signal ratio)
In short: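 Cells are seeded at 1,500 per well and incubated overnight. Compounds in DMSO are added for 5 hr at 37 C, then beta-lactamase FRET substrate for 2 hr at room temperature, and fluorescence at 460 and 530 nm is measured.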

[6] = qHTS assay to identify small molecule agonists of the endoplasmic reticulum stress response signaling pathway - cell viability counter screen (AID 1159517; calls by dose curve;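 further: HeLa cells carrying an ER stress response element beta-lactamase reporter; nearly all actives have a fitted effect of over 50% in size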)
In short: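 Cytotoxicity of test compounds toward ESRE-bla HeLa cells was assessed after 5 hr exposure. The luminescent CellTiter-Glo signal was measured 30 min after reagent addition.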

[7] = qHTS assay to identify small molecule antagonists of the retinoid-related orphan receptor gamma (ROR-gamma) signaling pathway - cell viability counter screen (AID 1159520); further: nearly all actives have a fitted effect of over 50% in size
In short: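 Tet-on ROR gamma CHO cells (1,000/well) were plated 4 hr, given compounds in DMSO for 2 hr at 37 C, then induced with 1 uM final doxycycline for 16 hr. Viability was read as ATP by CellTiter-Glo luminescence after 30 min.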

[8] = molecular target: Nuclear receptor ROR-gamma (Homo sapiens) (UniProt P51449); assay: qHTS assay to identify small molecule antagonists of the retinoid-related orphan receptor gamma (ROR-gamma) signaling pathway (AID 1159521)
In short: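 Readout: ONE-Glo luciferase luminescence, 30 min at room temperature. System: Tet-on RORγ CHO, RORE-LUC. Sequence: compound 2 h, doxycycline 1 uM final, 16 h at 37 C.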

[9] = qHTS assay to identify small molecule agonists of the AP-1 signaling pathway - cell viability counter screen (AID 1159525; calls by dose curve; further: nearly all actives have a fitted effect of over 55% in size)
In short: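 Each titration point was normalised to DMSO and tetra n-octyl ammonium bromide controls. The read was Cell Titer Glo luminescence after 30 min at RT, following 5 h compound exposure of ME-180 AP-1-bla cells at 37 °C.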

[10] = qHTS assay to identify small molecule agonists of the AP-1 signaling pathway (AID 1159526; calls by dose curve)
[11] = molecular target: Retinoic acid receptor RXR-alpha (Homo sapiens) (UniProt P19793); assay: qHTS assay to identify small molecule agonists of the RXR signaling pathway (AID 1159527; calls by dose curve; further: nearly all actives have a fitted effect of over 35% in size)
In short: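 Reporter activation is measured as beta-lactamase activity via FRET substrate cleavage (emission 460/530 nm) in HEK 293T cells expressing an RXR-alpha-driven bla construct, following 16 hr compound exposure at 37 C.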

[12] = qHTS assay to identify small molecule agonists of the RXR signaling pathway - cell viability counter screen (AID 1159529); further: nearly all actives have a fitted effect of over 50% in size
In short: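 Tox21 10K compounds were tested for cytotoxicity against GeneBLAzer RXR-alpha HEK 293T cells grown in 2% charcoal-stripped FBS. Exposure lasted 16 hr at 37 C, 5% CO2; viability read by CellTiter-Glo luminescence.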

[13] = qHTS assay to identify small molecule antagonists of the retinoid acid receptor (RAR) signaling pathway - cell viability counter screen (AID 1159551); further: nearly all actives have a fitted effect of over 35% in size
In short: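 Cells (C3RL4) are plated, incubated overnight, dosed with compound in DMSO, then given retinol at 1 uM final. After 6 h at 37 C, CellTiter-Glo is added and luminescence read following 30 min at room temperature.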

[14] = qHTS assay to identify small molecule antagonists of the retinoic acid receptor (RAR) signaling pathway (AID 1159552; further: nearly all actives have a fitted effect of over 50% in size)
In short: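 Overnight-plated C3RL4 reporter cells get compound, then retinol to 1 uM final; plates sit 6 hr at 37 C, 5% CO2. A luciferase reagent is added and light output recorded after 30 min at room temperature.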

[15] = qHTS assay to identify small molecule agonists of the retinoic acid receptor (RAR) signaling pathway (AID 1159553); details: C3RL4 RARE luciferase reporter, agonist, 6 h; activation: at 73.3 µM (top of the series)
In short: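 Seed C3RL4 reporter cells at 1,000 per well and incubate overnight at 37 C. Add compounds in DMSO, incubate 6 hr. Add luciferase reagent, wait 30 min at room temperature, read luminescence.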

[16] = qHTS assay to identify small molecule antagonists of the estrogen related receptor (ERR) signaling pathway from Tox21 library - cell viability counter screen (AID 1224834); further: nearly all actives have a fitted effect of over 30% in size
In short: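 ERR cells, 2,000/well; 6 h settle at 37 C/5% CO2; pin-tool compound transfer in DMSO; 17.5 h at 37 C; CellTiter-Fluor, 30 min; fluorescence intensity.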

[17] = molecular target: Luciferin 4-monooxygenase (Photinus pyralis) (UniProt P08659); assay: qHTS assay to identify small molecule inhibitors of firefly luciferase (AID 1224835); further: nearly all actives have a fitted effect of over 25% in size
In short: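 Quantitative HTS format; KM concentrations of both substrates. Purified P. pyralis FLuc activity quantified from luminescence images.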

[18] = qHTS assay to identify small molecule agonists of the constitutive androstane receptor (CAR) signaling pathway - cell viability counter screen (AID 1224836); further: nearly all actives have a fitted effect of over 45% in size
In short: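 Fluorescence from CellTiter-Fluor indicates live cells after 23 h exposure. The human hepatoma line expresses hCAR and a CYP2B6-2.2kb reporter. Incubation medium contains 0.75 uM PK11195 (final).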

[19] = qHTS assay to identify small molecule antagonists of the constitutive androstane receptor (CAR) signaling pathway - cell viability counter screen (AID 1224837); further: nearly all actives have a fitted effect of over 45% in size
In short: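 Viability was measured with CellTiter-Fluor in a HepG2 line carrying stably transfected hCAR and a CYP2B6-2.2kb construct. Cells were exposed for 23 hr at 37 C to 15 compound concentrations with 50 nM CITCO as agonist.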

[20] = molecular target: Nuclear receptor subfamily 1 group I member 3 (Homo sapiens) (UniProt Q14994); assay: qHTS assay to identify small molecule antagonists of the constitutive androstane receptor (CAR) signaling pathway (AID 1224838);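 further: HepG2 cells stably expressing hCAR with CYP2B6 luciferase reporter stimulated by CITCO; nearly all actives have a fitted effect of over 40% in size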
In short: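 Antagonist mode used CITCO at a final 50 nM to activate CAR in human hepatoma HepG2 cells carrying stable hCAR and a 2.2 kb CYP2B6 promoter-luciferase construct. Compounds were tested at 15 concentrations over 24 h, with luminescence as the end point.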

Measured: Potency

Luciferin 4-monooxygenase (Photinus pyralis), sequence (P08659 whole entry, looked up): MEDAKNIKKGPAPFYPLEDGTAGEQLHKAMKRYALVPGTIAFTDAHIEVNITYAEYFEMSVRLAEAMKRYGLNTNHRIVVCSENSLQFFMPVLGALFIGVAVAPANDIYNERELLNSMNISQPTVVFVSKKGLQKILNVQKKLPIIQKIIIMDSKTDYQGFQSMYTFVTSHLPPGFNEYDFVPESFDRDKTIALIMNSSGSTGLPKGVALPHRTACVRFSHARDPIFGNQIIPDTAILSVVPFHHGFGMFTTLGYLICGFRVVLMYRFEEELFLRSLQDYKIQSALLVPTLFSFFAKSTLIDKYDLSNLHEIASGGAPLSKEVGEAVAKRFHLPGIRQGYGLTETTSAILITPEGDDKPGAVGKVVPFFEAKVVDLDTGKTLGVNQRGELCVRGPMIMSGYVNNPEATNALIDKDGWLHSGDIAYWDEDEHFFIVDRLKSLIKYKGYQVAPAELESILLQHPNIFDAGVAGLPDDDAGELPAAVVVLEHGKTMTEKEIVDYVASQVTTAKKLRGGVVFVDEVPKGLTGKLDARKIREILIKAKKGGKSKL
Retinoic acid receptor RXR-alpha (Homo sapiens), sequence (P19793 whole entry, looked up): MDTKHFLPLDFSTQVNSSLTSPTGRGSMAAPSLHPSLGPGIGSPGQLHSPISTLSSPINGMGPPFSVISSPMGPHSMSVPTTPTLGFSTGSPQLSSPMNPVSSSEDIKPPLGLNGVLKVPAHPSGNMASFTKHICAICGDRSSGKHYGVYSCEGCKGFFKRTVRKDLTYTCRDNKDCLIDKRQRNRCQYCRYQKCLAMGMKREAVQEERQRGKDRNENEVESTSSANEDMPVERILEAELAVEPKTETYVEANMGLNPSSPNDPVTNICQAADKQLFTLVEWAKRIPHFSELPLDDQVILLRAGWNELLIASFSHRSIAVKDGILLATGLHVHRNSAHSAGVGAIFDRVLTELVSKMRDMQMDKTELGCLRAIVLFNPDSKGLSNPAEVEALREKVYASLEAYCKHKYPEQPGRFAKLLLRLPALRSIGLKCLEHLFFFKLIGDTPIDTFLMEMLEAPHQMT
Nuclear receptor subfamily 1 group I member 3 (Homo sapiens), sequence (Q14994 whole entry, looked up): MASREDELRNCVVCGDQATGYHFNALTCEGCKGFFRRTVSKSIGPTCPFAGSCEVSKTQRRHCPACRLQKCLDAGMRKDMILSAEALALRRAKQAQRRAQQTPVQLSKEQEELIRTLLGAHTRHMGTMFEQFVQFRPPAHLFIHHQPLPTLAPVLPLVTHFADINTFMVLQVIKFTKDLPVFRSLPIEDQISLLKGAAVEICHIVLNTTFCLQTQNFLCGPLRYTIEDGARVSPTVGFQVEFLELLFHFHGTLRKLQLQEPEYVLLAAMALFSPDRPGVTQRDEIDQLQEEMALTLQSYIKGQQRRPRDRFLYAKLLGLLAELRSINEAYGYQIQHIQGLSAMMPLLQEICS

CC(=O)N(CC(O)CO)c1c(I)c(C(=O)NCC(O)CO)c(I)c(C(=O)NCC(O)CO)c1I (stereo not given)
not listed: [20]
inactive: all other assays above

CCCCCC1CCCC(=O)O1 (stereo not given)
not listed: [20]
inactive: all other assays above

CCCCCCCCCCCCCCCC(=O)NCCO
inactive: all assays above

NC(=O)NC(=O)Cc1ccccc1
not listed: [19] | [20]
inactive: all other assays above

CC(=O)c1ccc2c(c1)CCCC2
not listed: [2] | [17]
inactive: all other assays above

CCCCOC(=O)C(C)OC(=O)CCC (stereo not given)
not listed: [19] | [20]
inactive: all other assays above

CCCCCCCC/C=C\CCCCCCCC(=O)OC[C@@H](O)[C@H]1OC[C@H](O)[C@H]1O
not listed: [2] | [20]
inactive: all other assays above
